# According to ChEMBL document CHEMBL3988442, “University of Dundee, Small-Polar-MMV Screening Library” (2021):
# Values joined by “and” are separate entries in the source; they are usually repeats but may differ in a detail not shown here. Equal entries are not always repeated. The whole screen tested about 34,000 compounds, of which about 290 (0.85%) showed an effect of 50% or more. This excerpt belongs to a sample that is enriched for strong results.
# Tested on: Plasmodium falciparum
# Test: Plasmodium falciparum sporozoite viability assay
# Assay type: functional, organism-based
# Parameters: scale not given: in the data most compounds retested in dose-response had high values
SMILES,Percent Effect,Percent Effect (10 mM as filed; unlikely as a test dose)
CC(C)NC(=O)CC1CC2(CCN(CC3CC3)CC2)Oc2ccccc21.O=C(O)C(F)(F)F (centres undefined),11.82%,–
COc1ccc(CN(Cc2ccccn2)Cc2cncn2C)cc1.O=C(O)CC(O)(CC(=O)O)C(=O)O,3.185%,–
Cc1cccc(NC(=O)[C@@H]2CCCN2Cc2ccc(C#N)cc2F)n1,-15.69%,–
COc1ccccc1CN(Cc1nc(CC(C)C)no1)C1CC1,-1.432%,–
CCc1n[nH]c(C(=O)NCCn2ccnc2C)c1C,–,-3953% and -3827%
COc1ccc(C2CNCCN2C(=O)c2cccc3ncccc23)cc1 (centres undefined),4.068%,–
COc1ccc(C(CO)NC(=O)Nc2cccc(C(C)=O)c2)cc1 (centres undefined),–,15.43% and 22.65%
CO[C@H]1C[C@@H](O)C12CCN(C(=O)CCCOc1ccccc1)CC2,–,88.4% and 94.39%
CCn1c(C)cc(C(=O)N2CCc3nnc(N)cc3C2)c1C,–,-3.903% and -4.783% and -13.87%
CCCC(=O)N1CCCC(c2ccccn2)C1 (centres undefined),-4.87%,–
Cc1cc(C(=O)O)cc(S(=O)(=O)Nc2ccc3c(c2)OCCO3)c1C,–,24.31% and 12.71% and 29.08%
CC(=O)N[C@H]1CCO[C@@H](c2cccc(NC(=O)c3cccc(F)c3)c2)C1,–,55.02% and 42.93% and 54.57%
Cc1cnn(CC2CCCN2C(=O)c2c(C)noc2C(C)C)c1 (centres undefined),2.244%,–
Oc1nnc(-c2cccs2)c2sc(N3CCCC3)nc12,–,-6.906% and -7.819%
CCOC(=O)c1sc2ccsc2c1CNC(=O)CCOC,-1.34%,–
CCn1c(N)nc2cc(C(=O)NCCc3ccccc3F)cnc21,–,83.82% and 65.98%
CC(=O)N1CCN(Cc2coc(-c3cccc(F)c3)n2)CC1,–,-29.73% and -43.84% and -27.15%
Cc1ccc(CNC2CCCc3c2cnn3C)s1.Cl (centres undefined),–,-10.87% and -25.98% and -25.69%
CC(C)(C)n1ncc2c1CCCC2NCc1cccc2c1OCO2 (centres undefined),–,74.58% and 37.95% and 70.91%
CC(=O)N1CCCC1c1ccc(C(=O)N2CCOCC2)s1 (centres undefined),9.227%,–
CC(C)n1nnc(CC(=O)NCC2(c3ccccc3F)CCCC2)n1,17.65%,–
O=C(O)C(F)(F)F.O=C(c1ccccc1)N1CCCC2(CCN2Cc2cccc(F)c2)C1 (centres undefined),4.203%,–
Cn1cnc2c1CCN(Cc1csc(-c3ccsc3)n1)C2,–,58.75% and 42.56% and 36.07%
O=C1NCCN2CCN(C(=O)Nc3ccc(-c4ccccc4)cc3)CC12 (centres undefined),–,-23.97% and -24.61%
